Screening data from PubChem BioAssay.
Shown are actives, neighbours in structure and some others; about 3.3% of the full set was active somewhere.
UHRF1 MBD2 ctr – human UHRF1 methylated DNA binding inhibitors; Q96T88; UHRF1 binding to methylated oligo, TR-FRET; inhibition, % at 4.4 µM; 370,000 tested, 0.75% active; AID 687016; in the data active = inhibition above about 21%;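 note: UHRF1 SRA domain binding a hemimethylated CpG hairpin DNA probe; 0% = median of test compound wells and 100% = reference inhibitor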
PfG6PD inh – PfG6PD (Plasmodium falciparum) enzyme inhibition; inhibition, % at 20 µM; 350,000 tested, 0.78% active; PfGluPho enzyme, NADPH resazurin-diaphorase fluorescence;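 active = inhibition reaching at least a set limit at 20 µM in the primary screen, cut at about 59% in these data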;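 note: 0% = DMSO wells with substrate and 100% = DMSO wells lacking glucose-6-phosphate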
M18AAP inhibitor – PfM18AAP enzyme inhibition | recombinant PfM18AAP, H-Glu-NHMec fluorogenic cleavage | inhibition, % at 7.35 µM | 290,000 tested, 1.2% active;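 active = inhibition above the campaign mean inhibition over all tested compounds plus 3 SD, cut at about 28% in these data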;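 note: 0% = plate median of test compound wells and 100% = 2 mM ZnCl2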
MBD2 inh – blocks human MBD2 binding to methylated DNA; inhibition, % at 4.4 µM; Q9UBB5; TR-FRET, MBD2 binding to methylated oligonucleotide; 370,000 tested, 0.31% active; in the data active = inhibition above about 13%
PRMT1 FP inh – inhibitors of human PRMT1. recombinant PRMT1, activity-based probe fluorescence polarization. inhibition, % at 2.79 µM. 370,000 tested, 1.3% active. AID 652257;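 active = inhibition above about 21% made by adding two undisclosed values, limit read from the data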
Target sequence (Q99873 whole entry, looked up): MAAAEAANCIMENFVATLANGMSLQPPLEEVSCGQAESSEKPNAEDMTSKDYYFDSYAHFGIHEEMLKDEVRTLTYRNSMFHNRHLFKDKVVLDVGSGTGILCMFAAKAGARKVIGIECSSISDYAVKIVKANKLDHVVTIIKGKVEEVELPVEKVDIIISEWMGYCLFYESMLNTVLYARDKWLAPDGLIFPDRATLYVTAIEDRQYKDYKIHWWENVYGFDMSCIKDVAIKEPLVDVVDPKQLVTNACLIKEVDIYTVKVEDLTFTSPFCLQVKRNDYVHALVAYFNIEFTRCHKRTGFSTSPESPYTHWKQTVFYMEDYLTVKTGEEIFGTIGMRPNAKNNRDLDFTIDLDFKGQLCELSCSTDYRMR
Active calls of the source: *; . = no result shown.

SMILES	UHRF1 MBD2 ctr	PfG6PD inh	M18AAP inhibitor	MBD2 inh	PRMT1 FP inh
COc1ccc(/C=N/Nc2cc(C)nc(-n3nc(C)cc3C)n2)cc1	-7	20	-1	0	-3
Cn1c(NCCN2CCCCC2)cc(=O)n(C)c1=O	-2	-7	0	5	24*
COc1ccccc1C1NC=C([N+](=O)[O-])C=C1[N+](=O)[O-] (stereo not drawn)	-3	49	0	-3	24*
CCNc1nc(NCC)n2c(SCC(=O)Nc3ccc(F)cc3)nnc2n1	17	3	.	5	-2
Fc1ccccc1/C=N/n1c(COc2ccccc2)n[nH]c1=S	0	25	21	10	11
COc1ccc(C(=O)Nc2nc(C)cs2)cc1S(=O)(=O)N1CCOCC1	1	6	.	-1	-1
CCOC(=O)c1c(NC(=O)c2ccoc2C)sc(C)c1C	-2	2	-9	-4	-4
COc1ccc(/C=C2/CCCC(CN(C)C)C2=O)cc1 (stereo not drawn)	-2	44	.	-3	0
CC(C)(C)NC(=O)CN(CCN1CCOCC1)C(=O)CNS(=O)(=O)c1ccc(Cl)cc1	-1	7	-6	-2	-3
CCCCn1c(N)c(N(CC(C)C)C(=O)c2cccc(OCc3ccccc3)c2)c(=O)[nH]c1=O	2	-7	.	-2	0
O=c1nc(N/N=C/c2ccccn2)cn[nH]1	7	-29	49*	0	-4
Cc1ccc(CN(C)C[C@H]2OCc3cnnn3CCCC(=O)N([C@H](C)CO)C[C@@H]2C)cc1	3	.	.	3	-4
O=C(Nc1cccc(F)c1)/C(=C\c1ccco1)NC(=O)c1cccs1	-4	16	8	-3	23*
O=[N+]([O-])c1c(Nc2ccc(O)cc2)cc(N2CCOCC2)c2nonc12	-4	-8	-2	-4	6
O=C(NCCS(=O)(=O)N1CCN(Cc2ccccc2)CC1)c1ccc(F)cc1	-2	6	.	-5	-5
CCOc1cc(/C=C/c2cc(C(=O)O)c3ccccc3n2)ccc1OC	1	-5	-4	-3	1
Cc1ccc(Nc2nnc(SCC(=O)Nc3cccnc3Cl)s2)cc1C	-3	35	29*	-4	-1
Cc1ccc(/C=N/N=C2\SCC(=O)N2CC2CC2)cc1	0	10	-4	-3	0
Cc1cccc(CSc2nc3c(c(-c4cccs4)c2C#N)CN(C)CC3)c1	-1	8	-3	-5	0
CCCCCCCCN1C(=O)[C@@H](CC(=O)NCC23CC4CC(CC(C4)C2)C3)C[C@@]2(C(=O)OC)C1=C[C@H](COCc1ccccc1)O[C@@H]2C	-2	.	.	0	1
CC1=C(C(=O)N(C)C)CC(CC(=O)NCc2cccs2)C(=O)N1Cc1ccc(F)cc1 (stereo not drawn)	24*	.	.	8	-2
Oc1ccccc1C(=S)N1CCN(c2cccc(Cl)c2)CC1	1	53	30*	-2	9
CSCCC(NC(=O)c1ccccc1Cl)C(=O)N1CCCCC1 (stereo not drawn)	41*	-12	.	1	3
COc1cc(CC(=O)OCC(=O)Nc2ccc(N(C)C)cc2)cc(OC)c1OC	2	4	.	-7	0
Cc1cccc(N=[N+]([O-])c2cccc(C)n2)n1	42*	5	.	-2	-1
SMILES	UHRF1 MBD2 ctr	PfG6PD inh	M18AAP inhibitor	MBD2 inh	PRMT1 FP inh
CN(C)c1ccc(CC2C(=O)Nc3ccccc32)cc1 (stereo not drawn)	-3	83*	31*	5	-6
CC(=O)Nc1ccc(S(=O)(=O)N2CCSC2c2ccco2)cc1 (stereo not drawn)	27*	-12	-1	12	10
COC(=O)[C@]12C[C@H](CC(=O)NCc3cccc(C(F)(F)F)c3)C(=O)N(Cc3ccco3)C1=C[C@H](C(C)C)O[C@@H]2C1CC1	-2	.	.	0	0
O=C(N[C@H]1CC[C@@H](CCNS(=O)(=O)c2ccccc2Cl)O[C@@H]1CO)c1ccccc1	3	.	.	-3	-2
CN(C)CCNc1cccc2sc3ccc(O)cc3c(=O)c12	-6	.	.	4	8
CCOC(=O)Cn1cc(CN2C(C(=O)OC)CN(Cc3ccc(OC)cc3)CCS2(=O)=O)nn1 (stereo not drawn)	80*	.	.	6	-6
COc1cccc(C(=O)N2CCN(c3ccc(N4CCOCC4)nn3)CC2)c1	2	-13	.	-1	3
COc1ccc(-c2cc3ccc(OCC(C)=O)cc3oc2=O)cc1OC	-2	10	4	-8	-3
CCCc1nc2ccc(C)cn2c1Cc1ccccc1C(F)(F)F	24*	.	.	10	3
COC(=O)c1ccc(OC(=O)CS(=O)c2ccccc2[N+](=O)[O-])cc1 (stereo not drawn)	62*	1	0	-3	-2
COc1ccc(CC(=O)Nc2ccc(S(=O)(=O)N3CCC(C)CC3)cc2)c(OC)c1	6	12	.	2	0
COc1ccccc1N1C(=O)CC(Sc2nc(C)cc(C)n2)C1=O (stereo not drawn)	2	-3	1	0	5
CN(C)CCN1C(=O)CCC2(C)C1=CCC1C2CCC2(C)C1CCC2(C)O (stereo not drawn)	80*	8	.	-2	-4
CCN(CC)S(=O)(=O)c1ccc2oc(SCC(=O)Nc3cc(C)on3)nc2c1	-1	.	.	-3	3
CC(=O)Nc1ccc(SC[C@H](C)CN2CC[C@H](C(C)(C)C)CCC2=O)cc1	6	2	.	-2	24*
Cc1ccc(NC2=CC(=O)C(=O)c3ccccc32)cc1	-7	15	-1	-10	1
CC1CN(S(=O)(=O)c2ccc(C(=O)Nc3ccc(S(=O)(=O)Nc4ncccn4)cc3)cc2)CC(C)O1 (stereo not drawn)	36*	-17	3	1	0
O=C(NNc1ccc([N+](=O)[O-])cc1)C1C2CCCCC21 (stereo not drawn)	4	-1	59*	4	-2
Cc1ccc(C(=O)Nc2nc(-c3cc(Cl)sc3Cl)cs2)cc1	23*	8	-12	8	-1
Clc1cccc(-c2nc3nc4ccccc4nc3n2Cc2ccccc2)c1	29*	10	-3	-2	-1
CC[n+]1c(/C=C/C=C/N(C(C)=O)c2ccccc2)sc2ccccc21	-20	38	18	-8	35*
Cc1noc(C)c1S(=O)(=O)N(C)C[C@@H]1OCc2cn(nn2)CCCC(=O)N([C@H](C)CO)C[C@H]1C	2	.	.	-2	-4
CC(C)(C)OC(=O)NCc1ccccc1/C=C/S(=O)(=O)NCc1ccccc1	-4	.	.	-6	5
